The campaign covered roughly 16,000 compounds. About 5,800 (36%) were called active. Not shown: some 23% with an inconclusive outcome. Some of the results follow. Unmarked numbers belong to inactive results. The call rests on the fitted dose curve; in most records, active means well fitted curve in the direction sought with a large enough effect; inconclusive means small, poorly fitted or top-dose-only effect, or effect the other way; inactive means no such curve, though single readings can be large or run the other way.
Target: Cytochrome P450 2C19 (Homo sapiens) (UniProt P33261)
Test: Cytochrome panel assay with activity outcomes
Conditions: recombinant CYP, pro-luciferin dealkylation, luminescence, p450-cyp2c19; series mostly up to 57.1 µM; activity, negative = inhibition: at the top concentration
On the % scale 0 is the no-effect control and ±100 the full control effect.

Cytochrome P450 2C19 (Homo sapiens), sequence (P33261 whole entry, looked up): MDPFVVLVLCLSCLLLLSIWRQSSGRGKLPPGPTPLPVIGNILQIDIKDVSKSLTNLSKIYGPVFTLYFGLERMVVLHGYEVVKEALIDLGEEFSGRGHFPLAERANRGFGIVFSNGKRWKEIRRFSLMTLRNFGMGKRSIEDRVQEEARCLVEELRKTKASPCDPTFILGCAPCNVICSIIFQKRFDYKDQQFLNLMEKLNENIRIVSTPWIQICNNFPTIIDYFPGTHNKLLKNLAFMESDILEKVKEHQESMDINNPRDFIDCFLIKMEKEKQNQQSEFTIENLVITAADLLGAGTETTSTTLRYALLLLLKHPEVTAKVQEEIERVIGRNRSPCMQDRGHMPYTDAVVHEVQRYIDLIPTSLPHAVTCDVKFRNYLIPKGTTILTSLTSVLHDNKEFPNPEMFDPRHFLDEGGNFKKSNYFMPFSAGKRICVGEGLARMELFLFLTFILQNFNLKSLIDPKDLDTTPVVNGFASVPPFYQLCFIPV

Structure (SMILES)	AC50	activity, negative = inhibition
CN(C)C=Nc1ccc2nn(-c3ccccc3)nc2c1	17.8 µM (active)	–
O=C(O)[C@@H]1CCCN1Cc1ccc2c(c1)OCO2	–	14.1% [at 11.4 µM]
O=C(c1cccc(F)c1)N1CCC2(CCCN(c3ccccc3)C2)CC1	5.01 µM (active)	–
Cc1cc(C)c(C#N)c(SCS(=O)c2ccc(C(C)(C)C)cc2)n1 (stereo not drawn)	3.16 µM (active)	–
O=S(=O)(c1ccc(Br)cc1)N1CCN(S(=O)(=O)c2ccc(Br)cc2)CC1	–	-4.78% [at 11.4 µM]
N[C@@H](Cc1[nH]nc2ccccc12)C(=O)O	–	2.15% [at 11.4 µM]
CCOC(=O)c1ccc(NC(=O)CC2NCCNC2=O)cc1 (stereo not drawn)	–	19.3%
O=C(O)c1cc2c(o1)CCC/C2=N\O	–	-25.5%
O=C(NCc1ccccn1)c1cc(-c2ccccc2Cl)on1	14.1 µM (active)	–
Cn1c(SCc2nc3ccccc3n2CCO)nc2ccccc21	6.31 µM (active)	–
CCOc1ccc(C(=O)O)cc1OC	–	-14.7%
Cc1ccc(CNC(=O)C2CC(c3ccccc3[N+](=O)[O-])=NO2)cc1 (stereo not drawn)	3.16 µM (active)	–
Cc1cccc(-n2cccc2)c1C#N	17.8 µM (active)	–
COc1ccccc1C1CC(c2c(-c3ccccc3)c3cc(Cl)ccc3[nH]c2=O)=NN1S(C)(=O)=O (stereo not drawn)	3.16 µM (active)	–
C[C@@H](N)[C@@H](C)Cc1ccccc1	–	-14.2% [at 11.4 µM]
Cn1cnc([N+](=O)[O-])c1Sc1nc(N)nc2c1ncn2Cc1ccccc1	–	21.2% [at 11.4 µM]
COC(=O)c1c(NC(=O)CC2Nc3ccccc3NC2=O)sc(C)c1C (stereo not drawn)	11.2 µM (active)	–
Cc1cc2ccccn2c1C(=O)c1nc(N2CCOCC2)ncc1Cl	7.94 µM (active)	–
Clc1ccc(C(c2nnnn2C2CCCC2)N2CCN(Cc3ccncc3)CC2)cc1 (stereo not drawn)	0.224 µM (active)	–
N[C@H](Cn1ccc(=O)n(Cc2ccccc2C(=O)O)c1=O)C(=O)O	–	-24.5%
CCCCCC(=O)Nc1cccc(-c2nc3ncccc3o2)c1	14.1 µM (active)	–
CC[C@]1(O)C[C@@H]2CN(CCc3c([nH]c4ccccc34)[C@](C(=O)OC)(c3cc4c(cc3OC)N(C=O)[C@H]3[C@@](O)(C(=O)OC)[C@H](C(=O)OC)[C@@]5(CC)C=CCN6CC[C@]43[C@H]65)C2)C1	–	-33.8%
OCCN(CCO)c1ncnc2nc[nH]c12	–	-23.9% [at 11.4 µM]
CC(C)(C)c1ccc(-c2nnc(SCc3ccc(Cl)cc3)n2-c2cccc(C(F)(F)F)c2)cc1	–	-28.9% [at 11.4 µM]

Structure (SMILES)	AC50	activity, negative = inhibition
c1ccc(CN2CC[C@@H](CNc3ncnc4ccccc34)C2)cc1	–	-7.26% [at 11.4 µM]
Cn1cc(/C=C2/SC(=O)N(CC(=O)Nc3ccc4c(c3)OCO4)C2=O)c2ccccc21	0.794 µM (active)	–
CN(CCO)Cc1ncccc1O	–	42.9% [at 11.4 µM]
C=CC[C@@H]1C=C[C@H](O/N=C\[C@@H](C)[C@H](OCc2ccccc2)C(C)C)[C@H](CO)O1	–	-27.4% [at 11.4 µM]
CCCc1nnc(SCC(=O)O)n1/N=C/c1ccc2c(c1)OCO2	–	-17.5%
COc1ccc(CCNC(=O)c2ccccc2NC(=O)c2ccco2)cc1OC	11.2 µM (active)	–
CCNC(=S)NNC(=O)c1cc(C2CC2)nc2ccccc12	28.2 µM (active)	–
N#Cc1c(SCC(N)=O)nsc1SCc1ccccc1Cl	1.12 µM (active)	–
O=C(Oc1ccccc1)N1CCC2(CC1)CCN(c1ncccn1)CC2	–	-25.4%
O=C(CSCc1ccccc1)Nc1cccc(C(=O)Nc2ccccc2C(=O)O)c1	11.2 µM (active)	–
COc1ccc(C(=O)NC(CO)c2nnc(SCc3ccc(Cl)c(Cl)c3)n2C)cc1 (stereo not drawn)	15.8 µM (active)	–
CCCCNS(=O)(=O)c1ccc(OC)c(Cl)c1Cl	0.794 µM (active)	–
CCOc1ccccc1Oc1coc2cc(OC)ccc2c1=O	2.82 µM (active)	–
O=C(N/N=C/C=C/c1ccccc1)c1cc2c(ccc3ccccc32)o1	–	28.5%
COc1ccc(-n2c(=O)cnc3cnc(N4CCNCC4)nc32)cc1	–	-4.4%
COc1ccc(-c2ccc(/C=C3\C(=O)N(c4ccccc4)N=C3c3ccccc3)o2)c([N+](=O)[O-])c1	2.51 µM (active)	–
Cc1ccc(-c2cc(C(=O)NN=C3CCCC3)c3ccccc3n2)cc1	28.2 µM (active)	–
C[C@@H]1C[C@H](C)CN(S(=O)(=O)c2cc(Cl)c(Oc3ccc([N+](=O)[O-])cc3Cl)c(Cl)c2)C1	–	-27.5% [at 11.4 µM]
Cc1cnc(NC(=O)CSc2ccc(Cl)cc2)s1	2 µM (active)	–
CC(=O)N1CC(=O)N(OCc2ccccc2)C1c1ccc(Cl)cc1Cl (stereo not drawn)	3.16 µM (active)	–
CN(CCc1ccccn1)c1ccc2c(c1)Cc1ccccc1-2	0.794 µM (active)	–
CC1(C)S[C@@H]2[C@H](NC(=O)[C@H](C(=O)O)c3ccsc3)C(=O)N2[C@H]1C(=O)O	–	-38.5% [at 25.6 µM]
Cc1ccc(NC(=O)c2nnn(-c3cc(C)cc(C)c3)c2N)cc1	3.98 µM (active)	–
O=C(/C=C\NCC(=O)c1ccccc1)c1ccc(F)cc1	2 µM (active)	–

Reference: PubChem BioAssay AID1851 (National Center for Advancing Translational Sciences (NCATS), 2009)
